Measurements reported in PubChem BioAssay (NCATS).
Values joined by “and” are separate entries in the source; they are usually repeats but may differ in a detail not shown here. Equal entries are not always repeated. Records with an inconclusive call do not appear. Active and inactive are the calls of the source. Unless noted, calls come from the whole dose curve.

Key:
[1] = qHTS assay for small molecule agonists of retinoid X receptor alpha signaling (AID 588544); settings: HEK293T RXRa-UAS-bla, beta-lactamase reporter, 18 h; 530 nm emission;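 for activation: 0% = DMSO basal wells and 100% = reference agonist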
[2] = biological target: Retinoic acid receptor RXR-alpha (Homo sapiens) (UniProt P19793); test: as above; settings: HEK293T RXRa-UAS-bla, beta-lactamase reporter, 18 h; series mostly up to 76.7 µM
[3] = biological target: Thyroid hormone receptor beta (Homo sapiens) (UniProt P10828); test: qHTS assay for small molecule agonists of thyroid hormone receptor beta signaling (AID 588545); settings: TR-UAS-bla GripTite HEK 293, beta-lactamase ratio, agonist mode, 18 h, percent of T3 response, DMSO as zero; series mostly up to 76.7 µM;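 note: 0% = DMSO only and 100% = 10 nM T3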
Method in brief: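 TR-UAS-bla GripTite HEK 293 cells (2500/well, medium with 2% charcoal/dextran FBS) were treated in agonist mode for 18 h at 37 C, titrated. Beta-lactamase was read by CCF4 ratio after 2 h; normalized to 10 nM T3 (100%) and DMSO, Hill-fitted for EC50 and efficacy.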

[4] = qHTS assay for small molecule antagonists of retinoid X receptor alpha signaling (AID 588546; active = well fitted inhibition curve with a large enough effect in the signal ratio, with a control signal flat, not every such curve was filed as active; the % refers to the signal ratio;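 note: cells stimulated with 9-cis-retinoic acid as agonist; % is set by controls: 0 for no effect and ±100 for the full control effect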); settings: HEK293T RXRa-UAS-bla, beta-lactamase ratio, antagonist mode; measured here: W530 green channel, cytotoxicity proxy
Method in brief: (§1)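 Beta-lactamase reporter inhibition, read as CCF4 fluorescence ratio (ex 405, em 460/530 nm) after 2 h at RT. HEK293T UAS-bla cells, 2500/well, were stimulated with 9-cis-RA at 500 or 100 nM final alongside test compound for 18 h at 37 C.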

[5] = biological target: Retinoic acid receptor RXR-alpha (Homo sapiens) (UniProt P19793); test: as above; settings: HEK293T RXRa-UAS-bla, beta-lactamase ratio, antagonist mode
Method in brief: as §1

[6] = biological target: Thyroid hormone receptor beta (Homo sapiens) (UniProt P10828); test: qHTS assay for small molecule antagonists of thyroid hormone receptor beta signaling (AID 588547; active = well fitted inhibition curve with a large enough effect in the signal ratio, with a control signal flat, not every such curve was filed as active; the % refers to the signal ratio;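 note: cells stimulated with 0.4 nM T3 agonist during compound exposure; % is set by controls: 0 for no effect and ±100 for the full control effect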); settings: TR-UAS-bla HEK293, beta-lactamase ratio, antagonist mode, 18 h
Method in brief: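 TR-UAS-bla GripTite HEK293 cells in 2% charcoal/dextran FBS medium were preincubated 4 h at 37 C, given compound (0.59 nM to 92 uM) plus 0.4 nM T3 (final) for 18 h, then CCF4 for 2 h at RT; Hill fit gave IC50.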

[7] = biological target: Voltage-gated inwardly rectifying potassium channel KCNH2 (Homo sapiens) (UniProt Q12809); test: qHTS Assay for Small Molecule Inhibitors of the Human hERG Channel Activity (AID 588834; active = well fitted inhibition curve with a large enough effect;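 note: top concentration of the series differs between compounds; % is set by controls: 0 for no effect and ±100 for the full control effect; lower thallium flux fluorescence means stronger hERG block; nearly all actives have a fitted effect of over 50% in size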); settings: U2OS BacMam hERG, FluxOR thallium flux fluorescence; series mostly up to 92.2 µM
Method in brief: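 hERG-BacMam U2OS, 2000 cells/well; 0.7X FluxOR loading 1 hr RT dark; cpd ~10 min 37 °C; stim buffer; FDSS fluorescence 2 min @ 1 s; AC50 Hill fit.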

[8] = qHTS assay for small molecule agonists of the antioxidant response element (ARE) signaling pathway (AID 651741; active = well fitted activation curve with a large enough effect in the signal ratio; the % refers to the signal ratio; note: potency is the fitted concentration of half-maximal effect; for activation: % of control where 0% means no effect); settings: HepG2 ARE-bla reporter, beta-lactamase FRET ratio, 16 h; series mostly up to 96 µM
Method in brief: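 ARE-bla HepG2 cells (beta-lactamase reporter under ARE control) were plated at 2,000 cells/well, preincubated 5 h at 37 C/5% CO2, then treated with DMSO-dissolved compounds for 16 h at 37 C; LiveBLAzer B/G FRET substrate added, fluorescence read after 2 h at room temperature.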

[9] = qHTS assay for small molecule activators of the nuclear factor-kappa B (NF-kB) signaling pathway (AID 651749; active = well fitted activation curve with a large enough effect in the signal ratio; the % refers to the signal ratio; note: % of control where 0% means no effect); settings: NF-kB-bla ME-180 cells, beta-lactamase FRET ratio, 16 h; stronger effect = higher value
Method in brief: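 ME-180 cells stably carrying a beta-lactamase reporter under an NF-kB response element were exposed to compound or DMSO vehicle for 16 hr at 37C, 5% CO2. Pathway activation was read by FRET, since reporter expression disrupts FRET.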

[10] = qHTS assay for small molecule activators of the p53 signaling pathway (AID 651743; active = well fitted activation curve with a large enough effect in the signal ratio, not every such curve was filed as active; the % refers to the signal ratio; note: % of control where 0% means no effect); settings: HCT-116 p53RE-bla, beta-lactamase FRET ratio, 16 h; stronger effect = higher value
Method in brief: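 p53RE-bla HCT-116 cells with a stably integrated beta-lactamase reporter under p53 response elements were plated, rested 5 hours at 37 C/5% CO2, then exposed to compounds in DMSO for 16 hours at 37 C. LiveBLAzer B/G FRET substrate was read after 2 hours at room temperature.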

Retinoic acid receptor RXR-alpha (Homo sapiens), sequence (P19793 whole entry, looked up): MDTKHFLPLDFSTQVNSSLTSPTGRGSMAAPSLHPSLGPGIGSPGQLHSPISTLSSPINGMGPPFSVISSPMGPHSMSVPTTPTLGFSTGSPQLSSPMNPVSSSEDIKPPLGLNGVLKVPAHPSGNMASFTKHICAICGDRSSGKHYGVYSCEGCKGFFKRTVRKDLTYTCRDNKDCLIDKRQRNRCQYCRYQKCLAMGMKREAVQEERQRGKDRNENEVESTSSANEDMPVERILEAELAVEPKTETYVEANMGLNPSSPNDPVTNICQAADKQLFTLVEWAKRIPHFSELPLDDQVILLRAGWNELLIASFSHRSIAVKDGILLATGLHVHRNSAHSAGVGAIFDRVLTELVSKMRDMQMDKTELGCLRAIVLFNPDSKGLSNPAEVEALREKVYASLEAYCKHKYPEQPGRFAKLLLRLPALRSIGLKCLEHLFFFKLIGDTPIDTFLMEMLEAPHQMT
Voltage-gated inwardly rectifying potassium channel KCNH2 (Homo sapiens), sequence (Q12809 whole entry, looked up): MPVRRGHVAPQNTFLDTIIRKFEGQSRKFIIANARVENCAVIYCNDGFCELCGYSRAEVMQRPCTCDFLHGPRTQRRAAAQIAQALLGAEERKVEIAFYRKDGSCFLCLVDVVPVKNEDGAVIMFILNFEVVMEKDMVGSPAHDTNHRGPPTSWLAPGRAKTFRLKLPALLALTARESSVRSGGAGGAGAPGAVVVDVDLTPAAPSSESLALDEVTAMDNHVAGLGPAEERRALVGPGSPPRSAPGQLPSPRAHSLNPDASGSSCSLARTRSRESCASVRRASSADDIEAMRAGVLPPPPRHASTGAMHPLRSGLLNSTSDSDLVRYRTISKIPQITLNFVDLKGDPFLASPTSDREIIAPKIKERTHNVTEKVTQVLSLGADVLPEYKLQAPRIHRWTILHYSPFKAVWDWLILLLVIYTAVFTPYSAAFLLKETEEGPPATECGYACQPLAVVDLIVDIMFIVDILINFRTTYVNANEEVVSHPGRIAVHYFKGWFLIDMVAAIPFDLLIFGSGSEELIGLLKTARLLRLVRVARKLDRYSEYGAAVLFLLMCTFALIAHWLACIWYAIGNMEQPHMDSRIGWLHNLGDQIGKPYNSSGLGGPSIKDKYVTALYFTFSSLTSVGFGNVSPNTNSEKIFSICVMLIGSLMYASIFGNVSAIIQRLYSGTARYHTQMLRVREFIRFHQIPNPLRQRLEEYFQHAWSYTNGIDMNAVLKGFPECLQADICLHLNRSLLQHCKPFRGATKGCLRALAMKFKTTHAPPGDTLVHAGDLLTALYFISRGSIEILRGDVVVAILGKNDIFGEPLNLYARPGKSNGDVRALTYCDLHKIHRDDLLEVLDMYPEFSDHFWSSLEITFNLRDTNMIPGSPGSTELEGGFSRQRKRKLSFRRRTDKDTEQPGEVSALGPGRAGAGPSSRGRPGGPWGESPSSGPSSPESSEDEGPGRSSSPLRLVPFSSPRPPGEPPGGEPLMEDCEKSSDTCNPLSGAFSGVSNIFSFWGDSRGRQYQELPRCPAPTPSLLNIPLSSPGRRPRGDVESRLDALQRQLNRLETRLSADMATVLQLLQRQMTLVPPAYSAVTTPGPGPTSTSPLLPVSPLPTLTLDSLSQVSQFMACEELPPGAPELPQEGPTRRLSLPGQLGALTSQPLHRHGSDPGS
Thyroid hormone receptor beta (Homo sapiens), sequence (P10828 whole entry, looked up): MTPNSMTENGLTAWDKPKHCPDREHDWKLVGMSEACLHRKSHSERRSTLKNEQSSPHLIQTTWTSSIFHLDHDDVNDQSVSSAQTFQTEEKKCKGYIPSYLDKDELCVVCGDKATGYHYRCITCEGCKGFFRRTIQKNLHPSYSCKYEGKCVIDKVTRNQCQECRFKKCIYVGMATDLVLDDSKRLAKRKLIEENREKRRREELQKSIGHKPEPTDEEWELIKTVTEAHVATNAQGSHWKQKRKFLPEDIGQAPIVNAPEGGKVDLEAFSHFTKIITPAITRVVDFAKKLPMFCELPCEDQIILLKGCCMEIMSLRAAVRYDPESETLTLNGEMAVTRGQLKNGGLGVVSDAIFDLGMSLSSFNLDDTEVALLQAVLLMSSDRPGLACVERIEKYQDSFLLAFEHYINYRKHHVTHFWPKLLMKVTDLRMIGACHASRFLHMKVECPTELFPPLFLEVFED

Row | SMILES | max response [1] [%] | outcome [2] | outcome [3] | max response [4] | max response [5] | activity change % (negative = inhibition) [6] | Potency [7] | Potency [8] | activation [9] | activation [10]
1 | CCOC(=O)OCC | -14.7 | inactive | inactive | 10.9% | -0.211% (inactive) | 5.41% (inactive) | inactive | inactive | -0.0369% (inactive) | –
2 | Cc1cc(C2(c3cc(C)c(O)cc3C)OS(=O)(=O)c3ccccc32)c(C)cc1O | -3.17 | inactive | inactive | -12.4% | 0.408% (inactive) | -15% (inactive) | inactive | – | – | -5.82% (inactive)
3 | CCCCC(CC)COCC1CO1 (centres undefined) | -2.88 | inactive | inactive | 2.35% | 9.33% (inactive) | 1.98% (inactive) | inactive | inactive | 0.588% (inactive) | –
4 | Nc1cc(Cl)c(N)c(Cl)c1 | -14.2 | inactive | inactive | 7.26% and 6.97% | -5.31% (inactive) and -44.9% (inactive) | -9.25% (inactive) | inactive | – | – | 0.0675% (inactive) and 1.35% (inactive)
5 | C=Cc1ccccn1 | -16.6 | inactive | inactive | -12.9% | -1.58% (inactive) | -28.4% (inactive) | inactive | – | – | -2.17% (inactive)
6 | Oc1c(Cl)ccc(Cl)c1Cl | 2.14 | inactive | inactive | 1.62% | 17.5% (inactive) | 13.7% (inactive) | inactive | – | – | 1.05% (inactive)
7 | Nc1cc(Cl)c([N+](=O)[O-])cc1O | -11.8 | inactive | inactive | -8.58% | -8.94% (inactive) | 14.2% (inactive) | inactive | 8.41 µM (active) | 0.0071% (inactive) | -0.259% (inactive)
8 | C=CCCCCCC | -14 | inactive | inactive | 0.804% | -6.3% (inactive) | -3.79% (inactive) | inactive | – | – | -2.89% (inactive)
9 | COc1ccc(N)c(OC)c1 | -3.88 | inactive | inactive | -0.758% | -1.72% (inactive) | -1.14% (inactive) | inactive | – | – | 1.84% (inactive)
10 | C=Cc1ccc(C=C)cc1 | -1.02 | inactive | inactive | -3.44% | 16.7% (inactive) | -18.2% (inactive) | inactive | inactive | 0.161% (inactive) | –
11 | CCCCCCC(=O)O | -3.5 | inactive | inactive | -1.09% | 7.92% (inactive) | -7.74% (inactive) | inactive | – | – | -5.16% (inactive)
12 | Cc1ccc(C(=O)O)cc1 | 4.67 | inactive | inactive | -2.83% | -5.24% (inactive) | 18.4% (inactive) | inactive | – | – | -5.46% (inactive)
13 | O=Cc1ccc(C(=O)O)cc1 | 15.4 | inactive | inactive | -11.2% | 34.5% (inactive) | 7.45% (inactive) | inactive | – | – | -2.17% (inactive)
14 | O=[N+]([O-])c1ccc(NCCO)c(OCCO)c1 | 4.58 | inactive | inactive | -6.21% | -6.4% (inactive) | -13.2% (inactive) | inactive | – | – | -3% (inactive)
15 | CCOCC(=O)O | -7.45 | inactive | inactive | 2.97% | 4.52% (inactive) | 4.7% (inactive) | inactive | inactive | 0.266% (inactive) | -3.4% (inactive)
16 | COc1cccc2sc(N)nc12 | 2.8 | inactive | inactive | -11.1% | -10.9% (inactive) | -20.5% (inactive) | inactive | inactive | 0.198% (inactive) | –
17 | O=[N+]([O-])c1cccc(C(F)(F)F)c1 | -15.5 | inactive | inactive | -3.15% | -2.39% (inactive) | 8.91% (inactive) | inactive | – | – | 2.87% (inactive)
18 | CCC(C)(C)OC | 10.3 | inactive | inactive | -18.1% | 17% (inactive) | -6.68% (inactive) | inactive | inactive | -0.279% (inactive) | –
19 | FB(F)F | -9.29 | inactive | inactive | 16.6% | -6.25% (inactive) | 15.2% (inactive) | inactive | inactive | 5.29% (inactive) | –
20 | OC1CCCC1 | -0.127 | inactive | inactive | -8.22% | 5.18% (inactive) | 8.64% (inactive) | inactive | inactive | 1.54% (inactive) | –
21 | O=Cc1cccc(Br)c1 | 0.636 | inactive | inactive | 0.346% | 4.36% (inactive) | -16.4% (inactive) | inactive | – | – | -0.251% (inactive)
